Rows were chosen to be rich in hits. Some 4.1% of all compounds tested hit in one or more screens of this group.
hgDAF-12 ag: activates the H. glycines DAF-12 receptor ligand-binding domain; HEK293 GAL4-hgDAF12 UAS-luciferase reporter, agonist luminescence; normalized to butyrate control; activation, % at 6.8 µM; hit rate 1.8% among 370,000; AID 687014;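 active = activation above a cutoff set at the mean of all screened compounds plus 3 SD, cut at about 10% in these data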;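 also: 0% = DMSO wells and 100% = sodium butyrate wells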
hcDAF12 agonist: H. contortus DAF-12 activation, primary screen | hit rate 1.4% among 370,000 | activation, % at 6.8 µM | HEK293 hcDAF-12 lit1-tk-luc reporter, luminescence; 0% DMSO, 100% Δ7-dafachronic acid;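 active = activation above the mean of all tested compounds plus 3 SD, cut at about 5.5% in these data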;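 also: 100% = response to 3 µM Δ7-dafachronic acid high control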
ssDAF-12 act: activates DAF-12 receptor from parasite S. stercoralis; AID 652126; hit rate 1% among 370,000; HEK293 ssDAF-12/GRIP1 lit1-tk-luc reporter, luminescence; % of 3 µM dafachronic acid response; activation, % at 6.8 µM;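 active = activation above the mean over all tested compounds plus 3 SD, cut at about 0.9% in these data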;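 also: 0% = DMSO-only wells and 100% = 3 µM delta7-dafachronic acid wells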
DAX1 inh-1: inhibitors of DAX1 repression of SF-1 activated StAR promoter; HEK293T StAR-luciferase reporter, SF-1/DAX-1 repression relief; inhibition, % at 6.8 µM; hit rate 1.1% among 370,000;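 active = inhibition above the mean over all tested compounds plus 3 SD, cut at about 3.6% in these data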;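 also: 0% = DAX-1 cells with DMSO and 100% = cells lacking DAX-1 with DMSO; higher inhibition means more luminescence from relief of DAX-1 repression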
DAX1 inh-2: inhibitors of human orphan nuclear receptor DAX1 (NR0B1); HEK293 Gal4-DAX1 luciferase reporter, luminescence; inhibition, % at 6.75 µM; hit rate 0.99% among 340,000;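 active = inhibition above the mean over all tested compounds plus 3 SD, cut at about 4.2% in these data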;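 also: 0% = DAX1-transfected cells with DMSO and 100% = empty-vector control cells with DMSO; inhibition shows as a rise in luminescence from relieved DAX1 repression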
Target sequence (P51843 207-470 limits assumed): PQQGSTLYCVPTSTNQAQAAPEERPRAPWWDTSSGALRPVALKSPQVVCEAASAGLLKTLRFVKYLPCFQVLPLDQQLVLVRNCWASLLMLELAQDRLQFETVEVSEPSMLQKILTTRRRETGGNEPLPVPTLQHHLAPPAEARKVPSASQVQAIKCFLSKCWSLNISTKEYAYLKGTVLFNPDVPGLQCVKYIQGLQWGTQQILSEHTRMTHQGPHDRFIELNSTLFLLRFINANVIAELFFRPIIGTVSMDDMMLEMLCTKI
hgDAF12 conf: confirmation of H. glycines DAF-12 agonists. shares compounds with hgDAF-12 ag. HEK293 GAL4-hgDAF12 luciferase reporter, agonist mode; percent of butyrate response. activation, % at 6.8 µM. hit rate 80% among 3,300. AID 743050;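 active = mean activation over triplicate wells above the hit cutoff derived from the earlier primary screen, cut at about 11% in these data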;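 also: 0% = DMSO low control and 100% = 2 mM sodium butyrate high control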
LXRb DAF12 ctr: LXR-beta agonism as DAF-12 counter-screen; AID 743051; 3,300 tested, under 10 active; shares compounds with hgDAF-12 ag; HEK293 Gal4-LXR luciferase reporter, 24 h; activation, % at 6.8 µM;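 active = mean activation of the triplicate above a set limit carried over from the primary screen, none filed active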
Active calls of the source: *; . = not tested or not shown.

SMILES | hgDAF-12 ag | hcDAF12 agonist | ssDAF-12 act | DAX1 inh-1 | DAX1 inh-2 | hgDAF12 conf | LXRb DAF12 ctr
C/C(=C\c1ccccc1)C(=O)Nc1nccs1 | 15.6* | 3.9 | 0.8 | 1.2 | 2.5 | 12.4* | 0.5
CCn1c(COc2ccc(Cl)cc2)nnc1SCC(=O)Nc1ccc(Oc2ccccc2)cc1 | 0.3 | -1.7 | -1.3 | -0.1 | . | . | .
O=C(CSC(=S)N1CCSCC1)c1ccc(Cl)cc1 | 13.3* | 0.6 | -0.7 | 2.4 | 3.6 | 13.5* | 0.7
Cc1ccc2nc(-c3ccc(NC(=O)CSc4nnc(-c5cc(-c6ccc(F)cc6)n[nH]5)n4N)cc3)sc2c1 | 16.2* | 1.7 | 0.8 | 3.0 | . | 14.8* | 0.6
O=S1(=O)CCSC[C@@H](CN2CCOCC2)N1 | -0.4 | -0.4 | -0.1 | 0.3 | . | . | .
Cc1nn(Cc2c(F)c(F)c(F)c(F)c2F)c(C)c1NC(=O)c1cccc(COc2ccccc2Cl)c1 | 19.9* | 4.5 | -0.5 | 1.3 | -2.6 | 9.1 | 0.4
N/C(=N\OC(=O)c1cccs1)c1cccc(Br)c1 | 8.6 | 2.1 | 0.2 | 1.9 | 2.6 | . | .
Cc1ccccc1C(=O)Nc1cccc(NC(=O)c2ccccc2[N+](=O)[O-])c1 | 1.2 | -0.8 | 0.8 | 0.4 | -1.0 | . | .
COc1ccc2ccccc2c1C1NC(=O)c2ccccc2N1 (stereo not drawn) | 14.4* | -0.8 | -1.5 | -4.2 | -3.0 | -1.2 | 0.0
N/C(=N\OC(=O)c1ccco1)c1ccccn1 | 13.8* | 1.7 | -0.4 | 2.7 | -1.0 | 7.1 | 0.3
CN(C)/C=N/C(=S)Nc1ccc(Cl)cc1 | 13.9* | 0.8 | -0.9 | 0.9 | 1.8 | 10.9* | 0.3
O=C(COCc1ccccc1)N1CC[C@H]2[C@H](CCCN2Cc2ccccc2)C1 | 1.6 | -2.5 | -1.2 | -0.2 | . | . | .
CC(=O)N1CCCN(C(=O)CCn2nnc3ccccc32)CC1 | 0.5 | -1.2 | -1.0 | 0.4 | . | . | .
COc1ccc2c(c1)CC/C2=N\OC(=O)c1cccc(C)c1 | 13.7* | 1.9 | -0.1 | 2.0 | 2.5 | 17.0* | 0.7
CCN(CC)C(=O)CC[C@H]1CC[C@]2(CCCN(Cc3cccnc3)C2)O1 | 0.5 | 2.0 | -1.5 | 2.1 | . | . | .
O=C(Nc1nc2ncccn2c1-c1ccc(C(F)(F)F)cc1)C1CC1 | 1.8 | 2.1 | -1.3 | -1.0 | . | . | .
C=CC[C@@H]1NN2C(=O)[C@@H](CCCC)[C@@H]3c4ccccc4C=NN3[C@@H]2c2ccccc21 | -0.6 | -3.7 | -2.4 | -2.1 | . | . | .
Cc1cc(C)c(C(=O)Nc2ccc3c(c2)OCCO3)c(C)c1 | 5.2 | 1.6 | -0.7 | 2.0 | 1.1 | . | .
CC(C)(C)N1Cc2nnn(Cc3ccccc3)c2-c2ccccc2S1(=O)=O | -2.7 | -0.8 | -1.7 | 0.9 | . | . | .
O=C(NCc1ccccc1)c1noc2c1CCCCC2 | 15.5* | 2.4 | 0.1 | 2.6 | 1.9 | 13.0* | 0.5
COc1ccc(-n2ncc3c(Nc4cccc(C)c4)ncnc32)cc1 | 3.5 | -1.3 | -1.2 | 1.2 | 0.4 | . | .
O=C(N/N=C/c1cccc([N+](=O)[O-])c1)c1ccc2c(c1)OCCO2 | 15.5* | 2.6 | -0.1 | 2.1 | 0.9 | 12.3* | 0.7
COc1ccccc1CNC(=O)N1CCN(Cc2nc3ccccc3c(=O)[nH]2)CC1 | -0.7 | -1.9 | -0.8 | -0.1 | . | . | .
O=C(Cc1c(F)cccc1Cl)NC1CCN(Cc2ccccc2)CC1 | -2.2 | -0.5 | -1.2 | 1.7 | 0.6 | . | .
CCOC(=O)CSc1nc(-c2ccncc2)ccc1C#N | 16.5* | 3.8 | 0.9* | 3.4 | 2.1 | 16.3* | 0.9
COc1ccc(-c2nc3cc([N+](=O)[O-])ccc3o2)cc1 | 13.9* | 2.4 | -0.4 | 2.2 | 6.2* | 16.6* | 0.8
CCCn1c2ccccc2c2cc(C(=O)O)ccc21 | 2.5 | 0.5 | -1.0 | -0.2 | 1.7 | . | .
Cc1ccc(-n2ncc3ccccc3c2=O)cc1Cl | 18.6* | 5.2 | 0.6 | 2.5 | 4.7* | 15.1* | 0.6
O=c1c2c3c(sc2n(CCN2CCOCC2)c(=O)n1C1CCCCC1)CCCCC3 | -0.4 | 1.7 | -1.2 | 1.4 | . | . | .
